# Reference: PubChem BioAssay AID504690 (Sanford-Burnham Center for Chemical Genomics, 2011)
# About 2,700 (0.77%) of roughly 350,000 compounds were called active.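 Rule for the calls: active = inhibition reaching at least a set limit at 20 µM in the primary screen (cut at about 59% in these data); inactive = the rest.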 Only a selection was taken, and actives are over-represented in it overall.
# Tested on: glucose-6-phosphate dehydrogenase-6-phosphogluconolactonase (Plasmodium falciparum 3D7)
# Assay: PfG6PD enzyme inhibitors, primary screen, biochemical, fluorescence intensity, uHTS (AID 504690);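 note: 0% = DMSO wells with substrate and 100% = DMSO wells lacking glucose-6-phosphate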
# Conditions: PfGluPho enzyme, NADPH resazurin-diaphorase fluorescence; at 20 µM; stronger effect = higher value
row,Compound,inhibition
1,COc1cccc(N2C(=O)NC(=O)/C(=C\c3ccc([N+](=O)[O-])s3)C2=O)c1,56% (inactive)
2,Nc1ccc(C(=O)N/N=C2/CN3CCC2CC3)cc1,-10.7% (inactive)
3,COc1ccc(N2C(=O)/C(=C/c3ccco3)C(=O)NC2=S)cc1,23.2% (inactive)
4,CCOP(=O)(OCC)C(NC(=O)c1ccc(C)cc1)C(Cl)(Cl)Cl (stereo not given),1.69% (inactive)
5,COc1ccc2c(c1)NP(=S)(c1ccccc1)N2 (stereo not given),46.5% (inactive)
6,COc1ccccc1C1=NCc2nnc(CSC)n2-c2ccc(Cl)cc21,-31.3% (inactive)
7,O=C1NC(=O)N(c2ccc(F)cc2)C(=O)/C1=C/c1ccc2c(c1)CCCN2Cc1ccccc1,18.3% (inactive)
8,O=C1NC(=O)N(c2ccccc2)C(=O)/C1=C/c1ccc([N+](=O)[O-])s1,64.8% (active)
9,C=CCn1c(O)c(/C=N/N2CCOCC2)c(=O)[nH]c1=S,-2.25% (inactive)
10,Cc1cc(C)c2c(c1)NP(=S)(c1ccccc1)N2 (stereo not given),63.6% (active)
11,O=C1NC(=O)N(Cc2ccco2)C(=O)/C1=C\c1ccc(-c2ccc(F)cc2)o1,72% (active)
12,C[C@]12CCCCC1=CC(=O)C1C2CC[C@@]2(C)C1C[C@@H](F)[C@@H]2O (stereo not given in full),-7.47% (inactive)
13,CCOCCc1c(O)[nH]c(=S)[nH]c1=O,21.3% (inactive)
14,C/C=C/CC1(CC)C(=O)NC(=S)NC1=O,-4.76% (inactive)
15,c1ccc(C(CN2CCCCC2)c2ccccc2)cc1,-1.44% (inactive)
16,O=C1NC(=O)N(CCc2ccc(F)cc2)C(=O)/C1=C/C=C/c1ccccc1,4.03% (inactive)
17,C[C@@]1([C@@H](NP(=O)(c2ccccc2)c2ccccc2)c2ccccc2)C[C@H]1CCO,-0.29% (inactive)
18,O=C(CN1CCCCC1)Nc1ccc(Br)cc1C(=O)c1ccccc1Cl,0.87% (inactive)
19,CCC1(C)CC(CCNCc2ccc(N(C)C)cc2)(c2ccc(F)cc2)CCO1 (stereo not given),-7.55% (inactive)
20,CCOP(=S)(OCC)SCOC(=O)NCC(=O)OC,-4.03% (inactive)
21,COC(=O)N(c1ccc(OC)cc1)P1(=S)OCCC(C)O1 (stereo not given),81.9% (active)
22,Nc1ccc(Cc2ccc(N)c(Cl)c2)cc1Cl,-5.41% (inactive)
23,CC(=O)OC1C2(CC3N4C(=O)C5(CO)SSC4(CC31O)C(=O)N5C)OC(C)C(C)(C)C2=O (stereo not given),19.4% (inactive)
24,O=C(CSC1c2ccccc2-c2ccccc21)N/N=C/c1ccccc1,62.4% (active)
25,O=C(NCC(c1cccnc1)N1CCN(c2ccccc2)CC1)Oc1ccccc1 (stereo not given),7.5% (inactive)
26,CN1CCN(c2cc(N3CCNCC3)ccc2[N+](=O)[O-])CC1,1.22% (inactive)
27,CCOP(=S)(OCC)C(O)CCCCCn1c(=O)c(F)cn(C2CCCO2)c1=O (stereo not given),11.4% (inactive)
28,COc1cccc(-c2nc3ccc(N4CCN(C)CC4)cc3[nH]2)c1,64.4% (active)
29,N#Cc1ccc(Cn2cc(C(=O)c3ccco3)c3ccccc32)cc1,4.04% (inactive)
30,COC(=O)C1=C(c2cccc(OCc3ccccc3)c2)C[C@@H]2CC[C@H]1N2C(=O)NCc1ccc(Br)cc1,9.43% (inactive)
